According to PubChem BioAssay (EPA / NIEHS):
“And” between values parts separate entries of the source, which are not always exact repeats. Identical values can stand only once. Records with an inconclusive call do not appear. The source made the active and inactive calls. How the source made its calls, unless noted: active means hit-call score of the fitted dose curve at least 0.9, where 1 is the maximum; inactive means score below 0.9.

Legend:
[1] = read-out: Interleukin-8 (IL8), CXCL8 (gene 3576); experiment: BSK_3C_IL8: BioMAP Diversity Plus: 3C Assay for Interleukin-8 (IL8) Biomarker Activity (AID 2283020); settings: primary human endothelial cells (HUVEC); actives raise or lower the signal
How it was run: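 Primary human umbilical vein endothelial cells (3C system) were exposed to test chemical for 24 h, then IL-8 was quantified by ELISA. Responses were fitted bidirectionally against DMSO vehicle as baseline.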

[2] = read-out: Monokine induced gamma interferon (MIG), CXCL9 (gene 4283); experiment: BSK_3C_MIG: BioMAP Diversity Plus: 3C Assay for Monokine induced gamma interferon (MIG) Biomarker Activity (AID 2283021); settings: primary human endothelial cells (HUVEC); actives raise or lower the signal;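 on AC50: MIG protein level measured by immunoassay in the treated endothelial cultures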
How it was run: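 Primary human umbilical vein endothelial cells in the 3C system were exposed to chemical for 24 h, after which MIG was quantified by ELISA. Activity was fitted bidirectionally against DMSO as negative control and baseline.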

[3] = target: human Vitamin D Receptor (VDR), VDR (gene 7421) (UniProt P11473); experiment: ATG_VDR_TRANS: Attagene TRANS-FACTORIAL HepG2 Assay for human Vitamin D Receptor (VDR) (AID 2283022; active means hit-call score of the fitted dose curve at least 0.9, where 1 is the maximum)
How it was run: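 Multiplexed TRANS reporter in HepG2; 24 h treatment; reporter mRNA by RT-PCR plus capillary electrophoresis; upregulation scored relative to DMSO.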

[4] = BSK_3C_SRB: Viability Assessment in the BioMAP Diversity Plus: 3C Assay (AID 2283023); settings: primary human endothelial cells (HUVEC);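 further: cells read 24 h after compound dosing; fitted both ways against DMSO so a hit may be signal rise or drop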
How it was run: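 Overt cytotoxicity is gauged in parallel confluent HUVEC cultures by SRB total-protein staining at the time of biomarker measurement, 24 h after dosing. Gain or loss of signal is fitted versus DMSO.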

[5] = read-out: Pselectin, SELP (gene 6403); experiment: BSK_4H_Pselectin: BioMAP Diversity Plus: 4H Assay for Pselectin Biomarker Activity (AID 2283026); settings: primary human endothelial cells (HUVEC); actives raise or lower the signal
How it was run: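 Primary human umbilical vein endothelial cells were exposed to test chemical for 24 h, then cell-surface P-selectin was quantified by ELISA. Activity was fitted bidirectionally against DMSO as negative control and baseline.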

[6] = BSK_4H_SRB: Viability Assessment in the BioMAP Diversity Plus: 4H Assay (AID 2283027); settings: primary human endothelial cells (HUVEC);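 further: cells exposed to compound for 24 h before staining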;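 on AC50: curves fitted both ways versus DMSO so AC50 may be loss or gain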
How it was run: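 Absorbance at 560 nm of SRB-stained total protein served as the viability read-out in confluent primary human umbilical vein endothelium 24 h after chemical treatment. Curves were fitted bidirectionally against DMSO as negative control.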

[7] = BSK_BE3C_SRB: Viability Assessment in the BioMAP Diversity Plus: BE3C Assay (AID 2283028); settings: primary human bronchial epithelial cells
How it was run: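 SRB total-protein staining (0.1%, after TCA fixation) of chemically dosed human bronchial epithelial primary cells at 24 h; DMSO serves as the negative control for bidirectional curve fitting.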

[8] = read-out: Thrombomodulin, THBD (gene 7056); experiment: BSK_3C_Thrombomodulin: BioMAP Diversity Plus: 3C Assay for Thrombomodulin Biomarker Activity (AID 2283029); settings: primary human endothelial cells (HUVEC); actives raise or lower the signal
How it was run: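 Primary human umbilical vein endothelial cells (3C system) were exposed to chemical for 24 h, then thrombomodulin levels were measured by ELISA. Activity was fitted bidirectionally against the DMSO negative control as baseline.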

[9] = read-out: Urokinase-type plasminogen activator receptor (uPAR), PLAUR (gene 5329); experiment: BSK_4H_uPAR: BioMAP Diversity Plus: 4H Assay for Urokinase-type plasminogen activator receptor (uPAR) Biomarker Activity (AID 2283030); settings: primary human endothelial cells (HUVEC); actives raise or lower the signal
How it was run: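 Endpoint derived via bidirectional curve fitting against DMSO baseline; readout was ELISA detection of uPAR on umbilical vein endothelial cells at 24 h post-treatment, with SRB-stained parallel cultures assessing cytotoxicity.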

[10] = read-out: Human Leukocyte Antigen - DR isotype (HLADR), HLA-DRA (gene 3122); experiment: BSK_BE3C_HLADR: BioMAP Diversity Plus: BE3C Assay for Human Leukocyte Antigen - DR isotype (HLADR) Biomarker Activity (AID 2283032); settings: primary human bronchial epithelial cells; actives raise or lower the signal
How it was run: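 Human primary bronchial epithelial cells in the BE3C system were exposed to chemicals for 24 h, after which HLA-DR levels were quantified by ELISA. Activity was fitted bidirectionally, gain or loss of signal, against DMSO as negative control and baseline.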

[11] = read-out: Vascular cell adhesion molecule 1 (VCAM1), VCAM1 (gene 7412); experiment: BSK_4H_VCAM1: BioMAP Diversity Plus: 4H Assay for Vascular cell adhesion molecule 1 (VCAM1) Biomarker Activity (AID 2283033); settings: primary human endothelial cells (HUVEC); actives raise or lower the signal
How it was run: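 Primary human umbilical vein endothelial cells were exposed to chemicals for 24 h, after which VCAM-1 was quantified by ELISA. Responses were fitted bidirectionally against DMSO as negative control and activity baseline.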

[12] = read-out: Interferon-gamma inducible Protein 10 (IP10), CXCL10 (gene 3627); experiment: BSK_BE3C_IP10: BioMAP Diversity Plus: BE3C Assay for Interferon-gamma inducible Protein 10 (IP10) Biomarker Activity (AID 2283034); settings: primary human bronchial epithelial cells; actives raise or lower the signal
How it was run: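 Human primary bronchial epithelial cells were exposed to chemicals for 24 hours, after which IP-10 levels were measured by ELISA. Data were fitted bidirectionally against DMSO, which served as the negative control and activity baseline.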

[13] = read-out: Monokine induced gamma interferon (MIG), CXCL9 (gene 4283); experiment: BSK_BE3C_MIG: BioMAP Diversity Plus: BE3C Assay for Monokine induced gamma interferon (MIG) Biomarker Activity (AID 2283035); settings: primary human bronchial epithelial cells; actives raise or lower the signal;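 further: MIG protein measured by ELISA in BE3C cultures after 24 h of dosing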
How it was run: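 MIG level was determined by ELISA after 24 h chemical treatment of primary human bronchial epithelial cells. Values were fitted bidirectionally with DMSO as the negative control and activity baseline.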

[14] = read-out: Plasminogen activator inhibitor-1 (PAI1), SERPINE1 (gene 5054); experiment: BSK_BE3C_PAI1: BioMAP Diversity Plus: BE3C Assay for Plasminogen activator inhibitor-1 (PAI1) Biomarker Activity (AID 2283037); settings: primary human bronchial epithelial cells; actives raise or lower the signal
How it was run: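 Human primary bronchial epithelial cells were exposed to chemical for 24 h, then PAI-1 was quantified by ELISA. Activity was fitted bidirectionally relative to the DMSO negative control baseline.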

[15] = read-out: urokinase plasminogen activator (uPA), PLAU (gene 5328); experiment: BSK_BE3C_uPA: BioMAP Diversity Plus: BE3C Assay for urokinase plasminogen activator (uPA) Biomarker Activity (AID 2283038); settings: primary human bronchial epithelial cells; actives raise or lower the signal;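 further: uPA protein level quantified by ELISA in cell cultures; uPA read one day after compound addition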
How it was run: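 Using confluent primary human lung bronchial epithelial cultures, we dosed chemicals, waited 24 h, then ran a uPA ELISA, fitting bidirectionally against DMSO.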

[16] = read-out: Urokinase-type plasminogen activator receptor (uPAR), PLAUR (gene 5329); experiment: BSK_BE3C_uPAR: BioMAP Diversity Plus: BE3C Assay for Urokinase-type plasminogen activator receptor (uPAR) Biomarker Activity (AID 2283039); settings: primary human bronchial epithelial cells; actives raise or lower the signal;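 further: uPAR protein level measured by ELISA on the cells; cells exposed to compound for one day before measurement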
How it was run: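 Primary human bronchial epithelial cells were dosed with chemical and harvested 24 h later; uPAR was quantified by ELISA. Activity was fitted bidirectionally against DMSO as negative control and baseline.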

[17] = BSK_3C_Vis: BioMAP Diversity Plus: 3C Assay for Morphology Visualization (AID 2283025); settings: primary human endothelial cells (HUVEC);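 further: fitted both ways so gain or loss versus DMSO counts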
How it was run: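 Human umbilical vein endothelial cells in the 3C system were imaged by light microscopy 24 h after chemical dosing to record cell morphology. Activity was fitted bidirectionally against DMSO as negative control and baseline; the endpoint serves as a background control.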

[18] = read-out: Vascular endothelial growth factor receptor 2 (Homo sapiens) (UniProt P35968); experiment: BSK_4H_VEGFRII: BioMAP Diversity Plus: 4H Assay for Vascular endothelial growth factor receptor 2 (VEGFR2) Biomarker Activity (AID 2283031); settings: primary human endothelial cells (HUVEC); actives raise or lower the signal;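 on AC50: cell-surface VEGFR2 protein level quantified by ELISA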
How it was run: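 In this multiplexed HUVEC system, biomarker ELISA was performed after 24 h chemical exposure. Parallel SRB staining (TCA fixation, 560 nm) tracked cytotoxicity; DMSO served as baseline.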

[19] = read-out: Transforming growth factor beta 1 (TGFb1), TGFB1 (gene 7040); experiment: BSK_BE3C_TGFb1: BioMAP Diversity Plus: BE3C Assay for Transforming growth factor beta 1 (TGFb1) Biomarker Activity (AID 2283036); settings: primary human bronchial epithelial cells; actives raise or lower the signal
How it was run: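 Human primary bronchial epithelial cells (BE3C system) were dosed with chemical and TGF-b1 levels measured by ELISA at 24 h. Activity was fitted bidirectionally relative to DMSO negative control as baseline.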

[20] = read-out: Matrix Metallopeptidase 1 (MMP1), MMP1 (gene 4312); experiment: BSK_BE3C_MMP1: BioMAP Diversity Plus: BE3C Assay for Matrix Metallopeptidase 1 (MMP1) Biomarker Activity (AID 2283024); settings: primary human bronchial epithelial cells; actives raise or lower the signal
How it was run: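 Primary human bronchial epithelial cells were dosed with test chemicals, and MMP1 levels were measured by ELISA 24 h later. Data were fitted bidirectionally against DMSO as the negative control and activity baseline.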

Measured: AC50

Sequence of human Vitamin D Receptor (VDR), VDR (gene 7421) (P11473 whole entry, looked up): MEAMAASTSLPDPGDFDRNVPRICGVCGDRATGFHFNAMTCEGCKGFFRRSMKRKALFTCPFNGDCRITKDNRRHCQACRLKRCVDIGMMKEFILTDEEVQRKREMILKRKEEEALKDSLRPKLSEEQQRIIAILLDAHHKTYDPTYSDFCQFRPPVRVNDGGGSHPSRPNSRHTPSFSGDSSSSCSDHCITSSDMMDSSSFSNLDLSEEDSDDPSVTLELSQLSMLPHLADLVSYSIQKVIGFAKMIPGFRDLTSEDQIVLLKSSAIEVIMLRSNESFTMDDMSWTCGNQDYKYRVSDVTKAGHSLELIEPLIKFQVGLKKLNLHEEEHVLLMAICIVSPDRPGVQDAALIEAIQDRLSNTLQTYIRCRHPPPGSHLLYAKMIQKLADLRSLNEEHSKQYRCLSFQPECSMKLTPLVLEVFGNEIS

OCC(F)(F)OC(F)(F)C(F)(F)OC(F)(F)C(F)(F)OC(F)(F)F
active: [1] 40.7 µM and 42.9 µM | [2] 38.9 µM and 48.5 µM | [4] 25.7 µM and 49.8 µM | [5] 52.2 µM and 44.9 µM | [6] 47.5 µM and 18.3 µM | [9] 50.3 µM and 44.6 µM
not listed: [17] | [18] | [19] | [20]
inactive: all other assays above

CCCN(CCC)c1c([N+](=O)[O-])cc(C(C)C)cc1[N+](=O)[O-]
active: [1] 31.2 µM | [4] 28.9 µM | [6] 32.8 µM | [18] 20 µM | [10] 5.79 µM | [11] 23.2 µM
not listed: [5] | [20]
inactive: all other assays above

CCNc1nc(Cl)nc(NC(C)(C)C)n1
not listed: [5] | [20]
inactive: all other assays above

O=C(O)C(Cl)Cl
not listed: [3] | [5]
inactive: all other assays above

Cc1ccc([N+](=O)[O-])cc1C
not listed: [5] | [18] | [20]
inactive: all other assays above

CCOP(=S)(OCC)SCSCC
not listed: [5]
inactive: all other assays above

CCOP(=S)(OCC)SCn1nnc2ccccc2c1=O
not listed: [5] | [18]
inactive: all other assays above
